# Shown are actives, neighbours in structure and some others; about 1.3% of the full set was active somewhere.
# HIF activator = HIF pathway transcriptional activation; activation, % at 7.5 µM (by protocol); U2OS HRE-luciferase reporter, luminescence; normalized: DMSO 0%, desferrioxamine 100%; AID 1910; 300,000 tested, 0.32% active;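 active means mean activation of at least 10% of the iron chelator positive control signal, with at least half of replicates also reaching 10%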
# C2C12 statin = suppression of simvastatin myotoxicity; C2C12 myotubes + simvastatin, ATP luminescence, 48 h; scaled: DMSO 0, geranylgeraniol control 100; rescue of ATP level, % at 7.49 µM; 330,000 tested, 0.78% active; AID 602340;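 active means mean ATP rescue above about 67%, or every replicate alone reaching that limit, limit read from the data, passing the limit was not always enough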;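 further: myotubes were challenged with 10 µM simvastatin during compound exposure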
# Rce1 inh = yeast Ras-converting enzyme inhibition; 290,000 tested, 0.27% active; calls only; Q03530; yeast membranes, quenched prenylated peptide cleavage fluorescence; AID 2563;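 active means fall in fluorescence gain of 50% or more versus controls, with final raw signal at or below 3038400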;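 further: plate controls were neutral control wells for no effect and wells lacking membranes for full effect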
# Target sequence (Q03530 whole entry, looked up): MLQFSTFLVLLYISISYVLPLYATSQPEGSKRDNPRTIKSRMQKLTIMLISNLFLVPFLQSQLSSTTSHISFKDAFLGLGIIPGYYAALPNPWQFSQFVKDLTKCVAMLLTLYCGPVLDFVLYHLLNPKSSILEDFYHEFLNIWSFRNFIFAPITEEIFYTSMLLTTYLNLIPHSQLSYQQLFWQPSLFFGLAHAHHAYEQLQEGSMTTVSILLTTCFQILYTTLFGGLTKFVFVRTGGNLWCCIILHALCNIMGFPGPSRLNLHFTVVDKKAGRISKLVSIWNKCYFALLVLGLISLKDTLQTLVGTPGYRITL
# AI-2 QS mod = Vibrio harveyi AI-2 quorum sensing modulation; Vibrio harveyi JMH597 AI-2 luminescence/OD600 ratio, 9 h; hits give low values; strain lacks LuxN and CqsS sensors; 0 = neutral-control median; 300,000 tested, 0.4% active; activity change, % at 7.5 µM; in the data active means activity change below about -75%, passing the limit was not always enough;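 further: luminescence divided by OD600 gain over 9 h not by final OD600 alone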
# PGC1a acetyl inh = PGC1a acetylation modulation, inhibitor mode. U2OS PGC1a acetylation, AlphaScreen anti-acetyl-lysine; with virally co-expressed GCN5 acetyltransferase. inhibition, % at 15.6 µM. 350,000 tested, 0.17% active. AID 651687;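 active means every replicate shows inhibition of at least 40%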;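 further: 0% = neutral control wells and 100% = positive control wells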
# Starred values were filed as active, the others as inactive; i = inactive; / = no result given; + = active, no number.
SMILES,HIF activator,C2C12 statin,Rce1 inh,AI-2 QS mod,PGC1a acetyl inh
COCC(COCCCNC(=O)Nc1ccc(Br)cc1)OC (configuration not stated),0,108*,i,6,-1
O=C(N/N=C/c1ccc(O)c(O)c1)c1cccc(S(=O)(=O)N2CCCCC2)c1,0,1,/,/,/
O=S(=O)(c1ccccc1)c1cnn2c(C(F)(F)F)cc(-c3ccc(F)cc3)nc12,-1,-38,+,25,9
Cc1ccc(CN(C)C[C@H]2OCc3cn(nn3)CCCC(=O)N([C@H](C)CO)C[C@@H]2C)cc1,/,7,/,/,2
COC(=O)c1cc(C)nc2c1C(=O)C(=O)C=C2N1CCOCC1,-2,-34,i,17,/
O=C(C[C@H]1C=C[C@@H](NC(=O)Nc2ccccc2)[C@@H](CO)O1)NCc1cccc(F)c1,/,/,/,/,4
COc1cccc(/C=N/Nc2ncnc3c2ncn3Cc2ccccc2)c1O,68*,/,i,21,/
Cc1cccc(Cc2c(C)nc3c(C(=O)NCc4ccco4)cnn3c2C)c1,-1,107*,i,13,8
Cc1nc(C)c(C(=O)N/N=C/c2c[nH]c3ccccc23)s1,4,/,i,15,7
Cc1noc(C)c1S(=O)(=O)N(C)C[C@@H]1OCCCC[C@@H](C)Oc2ccc(NC(=O)Nc3ccc(F)cc3)cc2C(=O)N([C@@H](C)CO)C[C@@H]1C,/,/,/,/,5
Cc1cccc(C(=O)Nc2cc(OCc3cccc(F)c3)c(Cl)cc2Cl)c1,0,113*,i,0,3
COCC(=O)Nc1nc(-c2ccc(C)cc2)c(C)s1,1,123*,i,2,-3
C/C=C/c1ccc2c(c1)O[C@H](CN(C)CC1CCCC1)[C@@H](C)CN([C@H](C)CO)S2(=O)=O,/,-81,/,/,0
C[C@H](CO)N1C[C@H](C)[C@@H](CN(C)C(=O)c2ccc3c(c2)OCO3)Oc2cc(-c3ccccc3)ccc2S1(=O)=O,/,-5,/,/,9
O=C(Cc1ccccc1)NCC(=O)N/N=C/c1ccc([N+](=O)[O-])s1,-2,163*,i,18,-9
COCC(=O)Nc1ccc2c(c1)C(=O)N(C)C[C@H](OC)[C@H](C)CN(Cc1cccc(F)c1)[C@@H](C)CO2,/,3,/,/,6
C[C@H](CO)NC(=O)[C@@H]1C[C@H]1[C@@H](NP(=O)(c1ccccc1)c1ccccc1)c1ccccc1,1,116*,i,11,-6
O=C(NCC(=O)N(c1ccc2c(c1)OCO2)C(C(=O)NC1CCCC1)c1ccncc1)c1ccco1 (configuration not stated),0,66*,i,15,45
CO[C@@H]1CN(C)C(=O)c2ccc(NC(=O)Nc3cccc(F)c3)cc2OC[C@H](C)N(C(=O)C2CC2)C[C@H]1C,/,-33,/,/,15
O=C(Nc1ccc2c(c1)OCO2)c1cc(C2CC2)on1,3,2,i,5,/
O=c1c2cc(Cl)ccc2nc(-c2ccc([N+](=O)[O-])cc2)n1O,0,/,i,-83*,4
O=C(Cc1ccccc1)Nc1cccc(N2C(=O)C=CC2=O)c1,-4,/,i,-88*,/
COc1ccc(C)cc1NC(=O)CC1COc2ccccc2O1 (configuration not stated),0,-2,i,17,-3
O=C(CCCOc1ccc(Cl)cc1Cl)N/N=C/c1ccccc1O,11*,/,i,-9,/
CCOC(=O)C1=C(C)N=c2s/c(=C\c3cccc(OCC(=O)O)c3)c(=O)n2C1c1ccccc1OC (configuration not stated),0,5,i,6,55*
SMILES,HIF activator,C2C12 statin,Rce1 inh,AI-2 QS mod,PGC1a acetyl inh
Nc1ccc2nc(-c3cccnc3)[nH]c2c1,0,/,i,7,/
O=C(Cc1ccccc1)N1CC2(C1)[C@@H](c1ccccc1)[C@@H](CO)N2S(=O)(=O)Cc1ccccc1,/,/,/,/,-11
O=C(N/N=C/c1ccc(O)c(O)c1O)/C(=C/c1ccc([N+](=O)[O-])cc1)NC(=O)c1ccccc1,10*,9,i,43,15
O=Nc1c(O)c2ccccc2c2ccccc12,-5,-25,i,-36,45*
CO[C@H]1CN(C)C(=O)c2cc(NC(=O)Nc3ccccc3F)ccc2OC[C@@H](C)N(C)C[C@@H]1C,/,-6,/,/,1
NC(=O)C(CC(=O)O)NC(=O)[C@@H]1CCCNc2c(I)cc([N+](=O)[O-])cc2C(=O)N[C@@H](CO)C(=O)N[C@@H](Cc2ccc(O)cc2)C(=O)N1 (some centres not stated),/,159*,/,/,-6
CCCn1c2ccccc2c2cnn(CC(=O)NC3CCC(C)CC3)c(=O)c21 (configuration not stated),0,26,i,15,10
COc1ccc(/C(O)=C2/C(=O)C(=O)N(CCN(C)C)C2c2ccccn2)cc1OC (configuration not stated),2,118*,i,6,3
CCCNC(=O)N1[C@@H]2CNC[C@H]1C2c1ccc(-c2ccc(C)cc2)cc1 (some centres not stated),/,/,/,/,-1
O=C(C[C@H]1CC[C@@H]2[C@H](COC[C@H](O)CN2C(=O)c2ccccc2)O1)N1CCOCC1,/,-6,/,/,-1
C[C@@H]1CCCCO[C@H](CN(C)S(=O)(=O)c2ccccc2)[C@@H](C)CN([C@H](C)CO)C(=O)c2cc(NS(=O)(=O)c3cn(C)cn3)ccc2O1,/,/,/,/,3
CCCC#Cc1ccc2c(c1)O[C@H](CN(C)C(=O)NC(C)C)[C@H](C)CN([C@@H](C)CO)S2(=O)=O,/,-12,/,/,-6
COc1cccc(S(=O)(=O)N(C)C[C@@H]2Oc3cc(C4=CCCCC4)ccc3S(=O)(=O)N([C@@H](C)CO)C[C@@H]2C)c1,/,-29,/,/,-8
Cc1cc(NS(=O)(=O)c2ccc(Cl)cc2)nn1CC(=O)NCc1ccco1,0,98*,i,29,-7
COc1ccc(C2CC(c3cccs3)=NN2C(=O)CSc2nc3ccccc3s2)cc1 (configuration not stated),-10,4,i,14,/
Cc1ccc(NC(=O)CCC(=O)c2ccccc2)cc1,/,-1,/,/,/
Cc1noc(C)c1NC(=O)N(C)C[C@@H]1OCCCC[C@@H](C)Oc2ccc(NC(=O)C3CCCCC3)cc2C(=O)N([C@@H](C)CO)C[C@@H]1C,/,/,/,/,1
O=C(O)c1nn(-c2ccccc2)nc1-c1nn(-c2ccccc2)nc1C(=O)O,0,136*,i,21,-4
CN1C(=O)C2(c3ccccc31)C1CCCC=C1C(C#N)=C(N)C2(C#N)C#N (configuration not stated),/,155*,/,/,7
CN1C(=O)c2cc(NC(=O)c3ccc(F)cc3)ccc2OC[C@@H]2O[C@@H](CC(=O)NC3CCC3)CC[C@H]21,/,-7,/,/,-4
Cc1ccc(-n2cnc(=O)c3cccnc32)cc1,0,/,i,15,/
COC(=O)c1cc(=O)n(CCc2ccccc2F)c(=Nc2ccc(F)c(Cl)c2)s1,0,110*,i,13,/
C/C(=N/NS(=O)(=O)c1ccc(Br)cc1)c1ccc(NC(=O)c2ccc(C)o2)cc1,1,76*,i,23,10
CS(=O)(=O)N1CC(=O)N2[C@H](CO)[C@@H](c3ccc(C#CC4CCCC4)cc3)[C@H]2C1,/,/,/,/,-11
CC1(c2ccc(OC(F)F)cc2)NC(=O)N(CC(=O)Nc2ccc(F)cc2)C1=O (configuration not stated),0,/,i,-94*,0
Cc1ccc2c(c1)C1NC(=S)NC(C)(O2)C1C(=O)Nc1ccc(Cl)cc1 (configuration not stated),51*,9,i,24,/
